# Measurements published in PubChem BioAssay (NCATS).
# Records with an inconclusive call do not appear. A call without a number means that no potency is given here. A number with no mark means an inactive call. The source made the active and inactive calls. The call rests on the fitted dose curve; in most records, active means well fitted inhibition curve with a large enough effect; inconclusive means small, poorly fitted or top-dose-only effect; inactive means flat fitted curve, though single readings scatter.
# Assays:
# CRL-7250 = normal cell line; assay: Cytotoxic Profiling of Annotated Libraries Using Quantitative High-Throughput Screening (AID 1296008); conditions: Five cell lines viability, CellTiter-Glo ATP luminescence, 48-72 h; max response: stronger effect = lower value; further: potency means the concentration at half of the fitted maximal effect
# Procedure, shortened: (§1)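 Cells exposed to compounds for 48 or 72 hr at 37 degrees Celsius. Viability read as ATP-coupled luminescence with CellTiter-Glo after 10 min at room temperature.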
# HEK293 = assay: as above; conditions: Five cell lines viability, CellTiter-Glo ATP luminescence, 48-72 h; max response: stronger effect = lower value
# Procedure, shortened: as §1
# HaCat [1] = assay: as above; conditions: Five cell lines viability, CellTiter-Glo ATP luminescence, 48-72 h; max response: stronger effect = lower value
# Procedure, shortened: as §1
# KB-3-1 = assay: as above; conditions: Five cell lines viability, CellTiter-Glo ATP luminescence, 48-72 h; max response: stronger effect = lower value
# Procedure, shortened: as §1
# NIH3T3 = assay: as above; conditions: Five cell lines viability, CellTiter-Glo ATP luminescence, 48-72 h; max response: stronger effect = lower value
# Procedure, shortened: as §1
# HACAT [2] = assay: qHTS assay to identify novel small-molecules to repurpose for Merkel cell carcinoma treatment (AID 1296009); conditions: MCC and control cell lines, CellTiter-Glo viability, 72 h; at 44.8 µM (top of the series) unless noted
# Procedure, shortened: (§2)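 Cells were treated for 72 hr at 37 degree celsius with compounds in 8- or 11-point dose response. Viability was read by CellTiter-Glo luminescence, normalized to no-cell (cytotoxicity) and DMSO controls.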
# MCC-13 = assay: as above; conditions: MCC and control cell lines, CellTiter-Glo viability, 72 h; series mostly up to 46 µM
# Procedure, shortened: as §2
# MCC-26 = assay: as above; conditions: MCC and control cell lines, CellTiter-Glo viability, 72 h; series mostly up to 46 µM
# Procedure, shortened: as §2
# MKL-1 = assay: as above; conditions: MCC and control cell lines, CellTiter-Glo viability, 72 h; series mostly up to 46 µM
# Procedure, shortened: as §2
# MKL-2 = assay: as above; conditions: MCC and control cell lines, CellTiter-Glo viability, 72 h; series mostly up to 46 µM
# Procedure, shortened: as §2
# HEK293T = assay: as above; conditions: MCC and control cell lines, CellTiter-Glo viability, 72 h; at 44.8 µM (top of the series) unless noted
# Procedure, shortened: as §2
# Further: nearly all actives have a fitted effect of over 60% in size.
Compound,max response (CRL-7250),max response (HEK293),outcome (HaCat [1]),max response (KB-3-1),max response (NIH3T3),outcome (HACAT [2]),Potency (MCC-13),Potency (MCC-26),Potency (MKL-1),Potency (MKL-2),max response (HaCat [1]),outcome (HEK293),outcome (HEK293T),outcome (CRL-7250),outcome (KB-3-1),Potency (HEK293),outcome (NIH3T3),Potency (KB-3-1)
C=CCOc1cc(Cl)ccc1C(=O)NCCN(CC)CC,-3.78%,-33.1%,inactive,6.3%,1.31%,inactive,inactive,inactive,inactive,inactive,–,–,–,–,–,–,–,–
O=C(O)c1ccccc1Nc1cc(Cl)ccc1C(=O)O,2.83%,-2.68%,inactive,-6.82%,-15.4%,inactive [at 17.4 µM],inactive,inactive,inactive,–,–,–,–,–,–,–,–,–
COC(=O)C1=CO[C@@H](O)[C@@H]2C(CO)=CC[C@H]12,0.169%,-25.4%,–,-12.1%,-14.6%,–,–,–,–,–,-1.37%,–,–,–,–,–,–,–
C[C@@]12CCC[C@H]1[C@@H]1CC[C@H]3C[C@@H](O)CC[C@]3(C)[C@H]1CC2,2.58%,–,–,-1.74%,0.76%,–,inactive,inactive,inactive,inactive,2.53%,inactive,inactive,–,–,–,–,–
CCN1CCN(C(=O)N[C@@H](C(=O)N[C@@H]2C(=O)N3[C@@H]2SC(C)(C)[C@H]3C(=O)O)c2ccccc2)C(=O)C1=O,–,-1.44%,inactive,-9.16%,2.03%,inactive,inactive,inactive,inactive,inactive,–,–,–,inactive,–,–,–,–
CCOC(=O)NNc1nncc2ccccc12,-0.257%,-5.42%,inactive,-9.29%,3.89%,inactive,inactive,inactive,inactive,inactive,–,–,–,–,–,–,–,–
C1=CC2C3C=CC(C3)C2C1 (configuration not stated),–,–,–,-6.71%,0.366%,–,inactive,inactive,inactive,inactive,-9.73%,inactive,inactive [at 92 µM],inactive,–,–,–,–
C1N2CN3CN1CN(C2)C3,–,–,–,-1.26%,-2.39%,–,inactive,inactive,inactive,inactive,-1.63%,inactive,inactive,inactive,–,–,–,–
CCOC(=O)c1ccc(OCCN2C[C@H](O)[C@@H](O)[C@H](O)[C@H]2CO)cc1,-7.54%,-10.3%,–,–,-0.529%,–,inactive,inactive,inactive,inactive,-6.67%,–,–,–,inactive,–,–,–
Cc1ncc(CO)c(CO)c1O,1.45%,4.28%,inactive,-24.2%,-3.24%,inactive,inactive,inactive,inactive,inactive,–,–,–,–,–,–,–,–
C=CC[N+]1([C@H]2C[C@H]3[C@@H]4CC[C@H]5C[C@H](OC(C)=O)[C@@H](N6CCCCC6)C[C@]5(C)[C@H]4CC[C@]3(C)[C@H]2OC(=O)CC)CCCCC1,-0.558%,0.459%,–,–,-0.979%,–,inactive,inactive,inactive,–,4.73%,–,–,–,inactive,–,–,–
O=C(CCCCC(=O)Nc1c(I)cc(I)c(C(=O)O)c1I)Nc1c(I)cc(I)c(C(=O)O)c1I,2.98%,–,–,-11.9%,4.23%,–,inactive,–,inactive,inactive,4.99%,inactive,inactive,–,–,–,–,–
COc1cc(NS(=O)(=O)c2ccc(N)cc2)nc(C)n1,-6.73%,–,–,–,4.73%,–,inactive,inactive,inactive,inactive,-7.5%,inactive,inactive,–,inactive,–,–,–
C[N+]1(CC2COC(c3ccccc3)(c3ccccc3)O2)CCCCC1 (configuration not stated),1.41%,–,–,-21.8%,-38.8%,–,inactive,inactive,inactive,–,-14.4%,–,–,–,–,10 µM (active),–,–
O=C(CO)[C@@H](O)[C@H](O)[C@@H](O)CO,–,–,–,-7.71%,–,–,inactive,inactive,inactive,inactive,3.88%,inactive,inactive,inactive,–,–,inactive,–
O=C(COCCOCCOCC(=O)Nc1c(I)cc(I)c(C(=O)O)c1I)Nc1c(I)cc(I)c(C(=O)O)c1I,–,0.699%,inactive,-17%,4.72%,inactive,inactive,inactive,inactive,inactive,–,–,–,inactive,–,–,–,–
OC[C@]1(O)OC[C@@H](O)[C@H](O)[C@@H]1O,-7.2%,–,–,-6.46%,–,–,inactive,inactive,inactive,inactive,-0.702%,inactive,inactive,–,–,–,inactive,–
Nc1c(NC/C=C\COc2cc(CN3CCCCC3)ccn2)c(=O)c1=O,-21.7%,-20.2%,–,–,0.202%,–,inactive,inactive,inactive,inactive,-11%,–,–,–,–,–,–,23.1 µM (active)
CCCC(=O)O[C@]1(C(=O)COC(=O)CC)CC[C@H]2[C@@H]3CCC4=CC(=O)CC[C@]4(C)[C@H]3[C@@H](O)C[C@@]21C,1.61%,3.26%,inactive,-1.68%,1.36%,inactive [at 17.4 µM],inactive,inactive,inactive,inactive,–,–,–,–,–,–,–,–
